# Target: Receptor tyrosine-protein kinase erbB-4 (Homo sapiens) (UniProt Q15303);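 also: each value is a mean percent inhibition of ERBB4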
# Conditions: at 1 µM
# Chain of Receptor tyrosine-protein kinase erbB-4 (Homo sapiens) (Q15303 whole entry): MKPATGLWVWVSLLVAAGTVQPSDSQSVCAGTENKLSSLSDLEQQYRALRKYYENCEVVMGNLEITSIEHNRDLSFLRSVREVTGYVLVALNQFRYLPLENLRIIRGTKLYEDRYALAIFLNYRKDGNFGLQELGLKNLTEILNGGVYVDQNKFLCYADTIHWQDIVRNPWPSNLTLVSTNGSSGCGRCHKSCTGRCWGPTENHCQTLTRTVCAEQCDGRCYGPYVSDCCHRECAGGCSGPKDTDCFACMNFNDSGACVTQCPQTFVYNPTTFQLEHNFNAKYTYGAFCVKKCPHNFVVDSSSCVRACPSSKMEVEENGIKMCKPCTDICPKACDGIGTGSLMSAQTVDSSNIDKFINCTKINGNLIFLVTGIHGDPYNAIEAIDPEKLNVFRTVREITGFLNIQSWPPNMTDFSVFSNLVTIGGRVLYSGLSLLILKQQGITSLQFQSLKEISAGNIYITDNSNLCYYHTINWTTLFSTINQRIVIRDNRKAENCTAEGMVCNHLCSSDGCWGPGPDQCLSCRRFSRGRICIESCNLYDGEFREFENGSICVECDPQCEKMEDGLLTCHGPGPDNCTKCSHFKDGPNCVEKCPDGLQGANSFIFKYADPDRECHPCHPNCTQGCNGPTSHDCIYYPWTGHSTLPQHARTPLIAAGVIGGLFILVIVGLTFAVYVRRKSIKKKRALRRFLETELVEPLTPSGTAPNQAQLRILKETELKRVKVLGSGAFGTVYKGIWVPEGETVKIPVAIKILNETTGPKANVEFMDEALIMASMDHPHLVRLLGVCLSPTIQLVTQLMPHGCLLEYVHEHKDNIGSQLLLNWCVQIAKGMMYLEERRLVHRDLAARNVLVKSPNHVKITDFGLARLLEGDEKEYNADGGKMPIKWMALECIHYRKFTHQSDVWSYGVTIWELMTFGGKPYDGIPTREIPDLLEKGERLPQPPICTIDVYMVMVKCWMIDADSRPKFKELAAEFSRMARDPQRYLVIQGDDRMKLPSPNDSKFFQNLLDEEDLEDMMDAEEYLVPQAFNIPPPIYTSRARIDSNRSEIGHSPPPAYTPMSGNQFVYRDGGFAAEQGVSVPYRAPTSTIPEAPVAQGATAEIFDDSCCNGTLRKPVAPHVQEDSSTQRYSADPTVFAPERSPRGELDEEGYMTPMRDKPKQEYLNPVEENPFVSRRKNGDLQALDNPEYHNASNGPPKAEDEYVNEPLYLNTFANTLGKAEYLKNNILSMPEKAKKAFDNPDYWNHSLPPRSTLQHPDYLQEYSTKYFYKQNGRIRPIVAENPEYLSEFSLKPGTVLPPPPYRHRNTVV
row,SMILES,inhibition
1,CCn1c(-c2nonc2N)nc2ccc(F)cc21,20.7%
2,[O-][S+]1CCN(Cc2ccc(-c3ccc4ncnc(Nc5ccc(OCc6ccccc6)c(Cl)c5)c4c3)o2)CC1,84.3%
3,N#Cc1cccc(Nc2nccc(-c3cnn4ncccc34)n2)c1,19.1%
4,CS(=O)(=O)CCNCc1nc(-c2ccc3ncnc(Nc4ccc(OCc5cccc(C(F)(F)F)c5)cc4)c3c2)cs1,25.6%
5,COC(=O)c1ccc2c(c1)C(=Cc1cc(Br)c(O)c(Br)c1)C(=O)N2,14.2%
6,NS(=O)(=O)c1cccc(-c2cc3ccncc3cc2OCc2ccccc2)c1,9.16%
7,COc1ccc(-c2nn3ncccc3c2-c2ccnc(Nc3cccc(C(F)(F)F)c3)n2)cc1,83.1%
8,Cc1cc(O)cc(C)c1/C=C/c1cncc(C(=O)N(C)C)c1,7.51%
9,COc1cc(/C=N/Nc2ncnc3c2cnn3C(C)C)ccc1O,6.31%
10,CCOc1nccc2c1nc(-c1nonc1N)n2CC,18%
11,Oc1cccc(-c2nc(-c3ccccc3)[nH]c2-c2ccncc2)c1,19.4%
12,Nc1nccc(C#Cc2cncnc2Nc2ccc(OCc3cccc(F)c3)c(Cl)c2)n1,24.8%
13,Cc1ccc2c(-c3ccnc(Nc4ccc5c(c4)OCCO5)n3)c(-c3ccc(C(F)(F)F)cc3)nn2n1,16.3%
14,CS(=O)(=O)Nc1cccc(-c2ccc3c(NC(=O)C4CC4)n[nH]c3c2)c1,8.34%
15,Cc1cc(-c2ccccn2)cc(C)c1/C=C/c1cncc(-c2nn[nH]n2)c1,21.3%
16,CN(C)CCCn1c(-c2nonc2N)nc2cnccc21,16.3%

row,SMILES,inhibition
1,Cc1cc(Cl)cc2c1NC(=O)C2=NNc1ccc(S(N)(=O)=O)cc1,6.7%
2,CN(c1ccc(NC(=O)Nc2ccc(OC(F)(F)F)cc2)cc1)c1ccnc(Nc2cccc(S(N)(=O)=O)c2)n1,14.5%
3,COc1cc2ncn(-c3cc(OCc4ccccc4S(C)(=O)=O)c(C#N)s3)c2cc1OC,8.72%
4,Cc1ccc(O)cc1Nc1ccnc2ccc(S(C)(=O)=O)cc12,52.2%
5,CN1CCN(C(=O)c2ccc(NC(=O)Nc3ccc(N(C)c4ccnc(Nc5ccc(CS(C)(=O)=O)cc5)n4)cc3)cc2)CC1,17.1%
6,COC(=O)Nc1nc2cc(Oc3ccc(NC(=O)Nc4cccc(Br)c4)cc3)ccc2[nH]1,11.2%
7,Cc1nc(-c2ccccc2)n2nc(NCCCN3CCOCC3)ncc12,11.3%
8,COc1cc(Nc2nccc(-c3cnn4ncccc34)n2)cc(OC)c1,8.81%
9,NS(=O)(=O)c1cccc(Nc2cc(-c3ccc(F)cc3)n[nH]2)c1,11.3%
10,COc1ccc2ncnc(Nc3ccc(OCc4ccccc4)cc3)c2c1,85.1%
11,Cc1ccc2c(c1)/C(=N/Nc1ccc(S(N)(=O)=O)cc1)C(=O)N2,7.37%
12,NS(=O)(=O)c1ccc(NC=C2C(=O)Nc3ccc4ncsc4c32)cc1,11.2%
13,CCS(=O)(=O)c1ccc(OC)c(Nc2ncc(-c3cccc(OC)c3)o2)c1,22.1%
14,c1ccc(Cc2nc3ccc(Nc4ncnc5ccccc45)cc3[nH]2)cc1,115%
15,NC(=O)c1cccc(Nc2nccc(Nc3cccc(F)c3)n2)c1,13.2%
16,CCCN1CCCC(c2ccc(Nc3nc(Nc4cc(F)ccc4C(N)=O)c4cc[nH]c4n3)c(OC)c2)C1 (stereo unspecified),75%

# Target: Tyrosine-protein kinase Fer (Homo sapiens) (UniProt P16591);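 also: reported figures are averaged percent inhibition of FER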
# Conditions: at 0.1 µM
# Chain of Tyrosine-protein kinase Fer (Homo sapiens) (P16591 whole entry, looked up): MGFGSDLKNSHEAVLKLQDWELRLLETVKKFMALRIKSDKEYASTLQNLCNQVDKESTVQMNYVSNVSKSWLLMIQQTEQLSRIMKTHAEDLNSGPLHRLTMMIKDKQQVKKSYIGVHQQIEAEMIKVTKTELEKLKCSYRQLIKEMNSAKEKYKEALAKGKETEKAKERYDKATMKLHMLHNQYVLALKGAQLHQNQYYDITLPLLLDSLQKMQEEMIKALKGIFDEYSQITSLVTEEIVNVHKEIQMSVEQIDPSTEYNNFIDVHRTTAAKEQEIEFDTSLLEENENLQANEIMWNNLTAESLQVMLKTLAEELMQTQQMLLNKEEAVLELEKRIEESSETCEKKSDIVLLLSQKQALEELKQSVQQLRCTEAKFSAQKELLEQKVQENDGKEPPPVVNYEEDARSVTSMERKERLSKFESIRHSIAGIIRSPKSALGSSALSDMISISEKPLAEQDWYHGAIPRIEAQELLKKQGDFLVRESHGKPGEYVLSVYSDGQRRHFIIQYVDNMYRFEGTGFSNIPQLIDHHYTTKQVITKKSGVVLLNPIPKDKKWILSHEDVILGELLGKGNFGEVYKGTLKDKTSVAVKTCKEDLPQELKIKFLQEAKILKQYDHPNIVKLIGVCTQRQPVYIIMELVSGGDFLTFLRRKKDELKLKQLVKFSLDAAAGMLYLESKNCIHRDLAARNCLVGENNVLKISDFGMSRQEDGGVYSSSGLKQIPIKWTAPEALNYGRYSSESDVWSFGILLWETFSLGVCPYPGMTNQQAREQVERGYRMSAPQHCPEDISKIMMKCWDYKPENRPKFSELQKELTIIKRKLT
row,SMILES,inhibition
1,CCn1c(-c2nonc2N)nc2ccc(F)cc21,3.01%
2,[O-][S+]1CCN(Cc2ccc(-c3ccc4ncnc(Nc5ccc(OCc6ccccc6)c(Cl)c5)c4c3)o2)CC1,-2.55%
3,N#Cc1cccc(Nc2nccc(-c3cnn4ncccc34)n2)c1,9.92%
4,CS(=O)(=O)CCNCc1nc(-c2ccc3ncnc(Nc4ccc(OCc5cccc(C(F)(F)F)c5)cc4)c3c2)cs1,3.78%
5,COC(=O)c1ccc2c(c1)C(=Cc1cc(Br)c(O)c(Br)c1)C(=O)N2,-1.52%
6,NS(=O)(=O)c1cccc(-c2cc3ccncc3cc2OCc2ccccc2)c1,3.7%
7,COc1ccc(-c2nn3ncccc3c2-c2ccnc(Nc3cccc(C(F)(F)F)c3)n2)cc1,0.8%
8,Cc1cc(O)cc(C)c1/C=C/c1cncc(C(=O)N(C)C)c1,3.43%
9,COc1cc(/C=N/Nc2ncnc3c2cnn3C(C)C)ccc1O,2.02%
10,CCOc1nccc2c1nc(-c1nonc1N)n2CC,5.59%
11,Oc1cccc(-c2nc(-c3ccccc3)[nH]c2-c2ccncc2)c1,3.43%
12,Nc1nccc(C#Cc2cncnc2Nc2ccc(OCc3cccc(F)c3)c(Cl)c2)n1,2.1%
13,Cc1ccc2c(-c3ccnc(Nc4ccc5c(c4)OCCO5)n3)c(-c3ccc(C(F)(F)F)cc3)nn2n1,0.5%
14,CS(=O)(=O)Nc1cccc(-c2ccc3c(NC(=O)C4CC4)n[nH]c3c2)c1,-0.81%
15,Cc1cc(-c2ccccn2)cc(C)c1/C=C/c1cncc(-c2nn[nH]n2)c1,-0.04%
16,CN(C)CCCn1c(-c2nonc2N)nc2cnccc21,1.8%
17,Cc1cc(Cl)cc2c1NC(=O)C2=NNc1ccc(S(N)(=O)=O)cc1,2.65%

row,SMILES,inhibition
1,CN(c1ccc(NC(=O)Nc2ccc(OC(F)(F)F)cc2)cc1)c1ccnc(Nc2cccc(S(N)(=O)=O)c2)n1,12.6%
2,COc1cc2ncn(-c3cc(OCc4ccccc4S(C)(=O)=O)c(C#N)s3)c2cc1OC,6.67%
3,Cc1ccc(O)cc1Nc1ccnc2ccc(S(C)(=O)=O)cc12,4.91%
4,CN1CCN(C(=O)c2ccc(NC(=O)Nc3ccc(N(C)c4ccnc(Nc5ccc(CS(C)(=O)=O)cc5)n4)cc3)cc2)CC1,16.2%
5,COC(=O)Nc1nc2cc(Oc3ccc(NC(=O)Nc4cccc(Br)c4)cc3)ccc2[nH]1,2.5%
6,NS(=O)(=O)c1ccc(N/N=C2\C(=O)Nc3ccc(Cl)cc32)cc1,2.95%
7,Cc1nc(-c2ccccc2)n2nc(NCCCN3CCOCC3)ncc12,1.34%
8,COc1cc(Nc2nccc(-c3cnn4ncccc34)n2)cc(OC)c1,11.1%
9,NS(=O)(=O)c1cccc(Nc2cc(-c3ccc(F)cc3)n[nH]2)c1,5.3%
10,COc1ccc2ncnc(Nc3ccc(OCc4ccccc4)cc3)c2c1,-1.28%
11,Cc1ccc2c(c1)/C(=N/Nc1ccc(S(N)(=O)=O)cc1)C(=O)N2,1.02%
12,Cc1ccc(C(=O)NC2CC2)cc1-c1ccc2[nH]ncc2c1,-2.95%
13,NS(=O)(=O)c1ccc(NC=C2C(=O)Nc3ccc4ncsc4c32)cc1,5.32%
14,CCS(=O)(=O)c1ccc(OC)c(Nc2ncc(-c3cccc(OC)c3)o2)c1,-0.2%
15,c1ccc(Cc2nc3ccc(Nc4ncnc5ccccc45)cc3[nH]2)cc1,0.32%
16,NC(=O)c1cccc(Nc2nccc(Nc3cccc(F)c3)n2)c1,-2.66%
17,CCCN1CCCC(c2ccc(Nc3nc(Nc4cc(F)ccc4C(N)=O)c4cc[nH]c4n3)c(OC)c2)C1 (stereo unspecified),77.5%

# Source: ChEMBL document CHEMBL1961873, “Compounds: GSK PKIS; Assays: Nanosyn kinase panel” (2012)
